Unmarked numbers belong to inactive results. Activity calls are given as the source filed them. Unless noted, no stated cut-off is given here; in the data, active means inhibition above about 28%; inactive means the rest.
Key:
[1] = StAR promoter reporter inhibitors, counter-screen for LRH-1 inverse agonist project, cell-based, luminescence, high throughput (AID 651611); conditions: StAR promoter luciferase reporter counterscreen, at 3.6 µM, active compounds read high
[2] = target: Nuclear receptor subfamily 5 group A member 2 (Homo sapiens) (UniProt O00482); test: NR5A2 activity suppression in reporter cells – cell-based, luminescence, confirmation (AID 651613; in the data active means inhibition above about 42%;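 further: HEK293T cells co-transfected with LRH-1 and StAR promoter luciferase reporter; 0% = vehicle wells and 100% = parental cells lacking receptor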); conditions: cell-based LRH-1 luciferase reporter, inverse agonism; at 3.6 µM; active compounds read high
[3] = target: Steroidogenic factor 1 (Homo sapiens) (UniProt Q13285); test: inverse agonism at SF1 nuclear receptor – cell-based, luminescence, high throughput, counter-screen for LRH-1 inverse agonist project (AID 651614; in the data active means inhibition above about 44%;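 further: cells cotransfected with StAR promoter reporter and SF1 expression vector; 0% = vehicle on cells with receptor and 100% = vehicle on cells lacking receptor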); conditions: cell-based SF1 luciferase reporter, at 3.6 µM, active compounds read high
[4] = compounds suppressing VP16-driven luciferase signal – cell-based, luminescence, high throughput, counter-screen for LRH-1 inverse agonist project (AID 651615; in the data active means inhibition above about 33%); conditions: Gal4-VP16 luciferase reporter cells, at 3.6 µM, active compounds read high

Steroidogenic factor 1 (Homo sapiens), sequence (Q13285 whole entry, looked up, the tested form may be a part): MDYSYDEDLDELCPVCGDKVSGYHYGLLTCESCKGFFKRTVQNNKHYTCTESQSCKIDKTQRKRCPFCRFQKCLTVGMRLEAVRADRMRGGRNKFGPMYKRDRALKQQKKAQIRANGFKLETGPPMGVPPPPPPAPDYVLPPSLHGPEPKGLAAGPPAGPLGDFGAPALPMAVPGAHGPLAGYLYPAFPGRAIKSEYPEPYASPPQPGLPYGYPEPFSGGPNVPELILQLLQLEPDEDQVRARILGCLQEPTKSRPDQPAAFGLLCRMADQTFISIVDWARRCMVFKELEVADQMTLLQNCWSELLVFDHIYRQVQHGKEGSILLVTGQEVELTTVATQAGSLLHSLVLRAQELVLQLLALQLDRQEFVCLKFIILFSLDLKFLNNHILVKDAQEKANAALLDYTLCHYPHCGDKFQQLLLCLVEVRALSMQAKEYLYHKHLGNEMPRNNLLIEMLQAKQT
Nuclear receptor subfamily 5 group A member 2 (Homo sapiens), sequence (O00482 whole entry, looked up): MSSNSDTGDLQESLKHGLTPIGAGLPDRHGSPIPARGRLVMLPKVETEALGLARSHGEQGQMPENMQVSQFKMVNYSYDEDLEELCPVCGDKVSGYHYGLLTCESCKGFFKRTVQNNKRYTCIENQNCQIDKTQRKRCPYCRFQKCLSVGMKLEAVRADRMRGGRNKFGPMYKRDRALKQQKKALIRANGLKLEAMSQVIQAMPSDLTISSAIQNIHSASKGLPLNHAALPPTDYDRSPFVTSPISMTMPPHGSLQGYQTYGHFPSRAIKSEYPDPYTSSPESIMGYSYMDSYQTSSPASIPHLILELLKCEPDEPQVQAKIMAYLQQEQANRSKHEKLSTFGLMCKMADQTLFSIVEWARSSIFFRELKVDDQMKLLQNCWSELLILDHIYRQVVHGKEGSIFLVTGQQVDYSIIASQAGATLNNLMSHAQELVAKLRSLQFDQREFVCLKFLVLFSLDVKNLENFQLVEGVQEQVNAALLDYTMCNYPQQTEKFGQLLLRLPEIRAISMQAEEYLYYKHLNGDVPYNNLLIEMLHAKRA

| SMILES | inhibition [1] | inhibition [2] | inhibition [3] | inhibition [4] |
| --- | --- | --- | --- | --- |
| CC1Cc2ccccc2N1C1=CC(=O)CC(C)(C)C1 (stereo unspecified) | 21.4% | 55.3% (active) | 51.9% (active) | -3.44% |
| O=C(Cn1ccc(=O)[nH]c1=O)c1ccc([N+](=O)[O-])o1 | 13.1% | 14.3% | 14.9% | -16.8% |
| N#Cc1c(N)c(C#N)c(-c2ccc(O)cc2)c2c1CCCC2 | 6.6% | 57.8% (active) | 53.8% (active) | 9.21% |
| Cc1cc(C)c2c(NC(=O)CCl)nn(C)c2n1 | 46.8% (active) | 64.2% (active) | 68.7% (active) | -39.7% |
| Cc1[nH]c2ccccc2c1/C=N/Nc1ccc([N+](=O)[O-])cc1 | -1.71% | 55.8% (active) | 56.5% (active) | -3.15% |
| Cc1cccc(NC(=O)CSC2=NN3CCCC(=O)N=C3S2)c1C | -10.1% | 53.1% (active) | 49% (active) | -5.97% |
| C=CC[n+]1c(/C=C2\C=Cc3cc(C)ccc3N2CC)ccc2ccccc21 | 80.6% (active) | 110% (active) | 95.5% (active) | 95.8% (active) |
| Cc1ccccc1Nc1nc(Cl)c(C=O)s1 | 2.17% | 50.5% (active) | 41.7% | -5.11% |
| COc1ccc(OC)c(CCNC(=O)Cn2nc(C)c3c(C)n(-c4ccc(C)cc4)nc3c2=O)c1 | 38.8% (active) | 68% (active) | 63.8% (active) | 52% (active) |
| COc1cccc(C2c3cc4c(cc3OC(N3CCCC3)C2C)OCO4)c1O (stereo unspecified) | 55% (active) | 64% (active) | 73.2% (active) | 21.9% |
| Nc1cccc2nc3ccccc3cc12 | 21.7% | 104% (active) | 55.1% (active) | 92.2% (active) |
| CCCCNC(=O)COC(=O)c1c2c(nc3ccccc13)/C(=C\c1cccs1)CC2 | -10.4% | 34.9% | 12.3% | 26.5% |
| N#Cc1cc([N+](=O)[O-])ccc1NC(=O)COC(=O)C1CCC(=O)N1 (stereo unspecified) | 15.6% | 53.7% (active) | 48.9% (active) | -3.83% |
| CN1c2ccccc2C(C)(C)C12C=Nc1c(cc(N3CCOCC3)c3ccccc13)O2 (stereo unspecified) | 9% | 19.1% | 21.1% | 4.98% |
| O=c1[nH]c(Nc2ccc3c(c2)OCCO3)nnc1Cc1ccccc1 | 0.14% | 59.5% (active) | 37.8% | -12.8% |
| COc1ccc(CNC(=O)O[C@@H]2C[C@H]3C(=O)N(c4ccccc4)C(=O)[C@H]3[C@@]3(CN(S(=O)(=O)c4ccc(C)cc4)C[C@H]3C)[C@@H]2O)cc1OC | 9.47% | 18.4% | 13.8% | 8.56% |
| CCCOc1ccc(NC(=O)CC2C(=O)N(C)C(=S)N2Cc2ccc3c(c2)OCO3)cc1 (stereo unspecified) | 6.7% | 57.6% (active) | 53.2% (active) | 5.2% |
| CC1(C(=O)NCc2ccc3c(c2)OCO3)CCN1C(=O)Cc1ccc(Cl)cc1Cl (stereo unspecified) | 7.73% | 56.5% (active) | 47% (active) | -2.52% |
| CCC(C)NC(=O)c1ccc2c(c1)N(Cc1ccccc1)C(=O)CS2 (stereo unspecified) | 7.12% | 49.2% (active) | 51.5% (active) | 3.22% |
| COc1cccc(-c2nc(NCC3CCCO3)c3ccccc3n2)c1O (stereo unspecified) | 31.9% (active) | 64.7% (active) | 59.1% (active) | -15.4% |
| O=C(Nc1ccccc1C(=O)NCCCn1ccnc1)c1ccccc1 | 14.8% | 53.6% (active) | 42.1% | -3.84% |
| COCCNc1ccc([N+](=O)[O-])cc1C(=O)NC1CCCc2ccccc21 (stereo unspecified) | 4.6% | 54.7% (active) | 53.5% (active) | 12.8% |
| Cc1nn(Cc2ccc(Cl)cc2)c(C)c1NC(=O)c1cc(C(C)C)on1 | 16.2% | 44.9% (active) | 64.8% (active) | 16% |
| COc1ccc2nc(N3CCN(C(=O)c4ccc([N+](=O)[O-])o4)CC3)sc2c1 | 0.52% | 64.3% (active) | 61.8% (active) | -44.3% |
